Screening data deposited in PubChem BioAssay by National Center for Advancing Translational Sciences (NCATS).
Pf growth 96h – Primary qHTS for delayed death inhibitors of the malarial parasite plastid, 96 hour incubation. P. falciparum luciferase reporter growth, 96 h. Potency, µM (doses to about 28.7 µM), actives largely listed as inhibitors. 6.9% of 320,000 active
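Readout is luminescence from an integrated firefly luciferase in P. falciparum. Red cells, 2% hematocrit and 0.05% parasitemia final, were cultured with compound through two parasite generations (96 hours) at 37 C, 5% CO2.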
SARS PLP yeast – qHTS of Yeast-based Assay for SARS-CoV PLP. S. cerevisiae expressing SARS-CoV PLpro, growth rescue. Potency, µM (top dose mostly 32.9 µM), most hits filed as activators. 0.19% of 330,000 active. AID 485353, 2010; calls by dose curve; also: nearly all actives have a fitted effect of over 55% in size
AMA1 RON2 block – qHTS for Inhibitors of AMA1-RON; Towards Development of Antimalarial Drug Lead: Primary Screen; Plasmodium falciparum AMA1 (3D7) - RON2 peptide interaction; AlphaScreen AMA1-biotinylated RON2 peptide binding; Potency, µM (top dose mostly 58.2 µM), usual class: inhibitors; 0.2% of 360,000 active; also: nearly all actives have a fitted effect of over 45% in size
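AMA1 (3D7) with his tag at 25 nM final met compounds first, then biotinylated RON2 peptide at 25 nM; detection used donor plus acceptor beads, 10 µg/mL apiece, read by AlphaScreen after 30 min at room temperature.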
Pf growth 48h – Primary qHTS for delayed death inhibitors of the malarial parasite plastid, 48 hour incubation; P. falciparum luciferase growth in erythrocytes, 48 h; Potency, µM (doses to about 28.7 µM), hits mostly inhibitors; 5.9% of 310,000 active; AID 504832, 2011
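Erythrocytes infected with P. falciparum carrying an integrated firefly luciferase reporter (2% hematocrit, 0.1% parasitemia final) were exposed to compounds in RPMI 1640 with 0.5% Albumax at 37 C, 5% CO2. Growth inhibition was scored as reduced luminescence.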
Each line names hits and unclear results; the compound was inactive in the other large screens. Compounds with a hit are over-represented: about 9.4% of the library has one in this group of screens. Unless noted, calls follow the shape of the dose curve; as a rule, active = well fitted curve in the direction sought with a large enough effect; inconclusive = small, poorly fitted or top-dose-only effect, or another doubt; inactive = no such curve, though single readings can be large; an effect the other way counts as inactive or inconclusive.

Cc1ccc(-c2cc(C(=O)Nc3ccc(S(=O)(=O)N4CC(C)OC(C)C4)cc3)[nH]n2)c(O)c1 (configuration not stated)	Pf growth 96h 0.66µM, Pf growth 48h 0.26µM
Cc1cc(N=Nc2ccccc2C)ccc1N	AMA1 RON2 block 11µM (no result: Pf growth 96h, SARS PLP yeast, Pf growth 48h)
NC(=O)c1ccccc1NC(=O)CC12CC3CC(CC(C3)C1)C2	Pf growth 96h 9.3µM
O=C(NCC1CCCO1)c1ccc(S(=O)(=O)Nc2ccccc2F)cc1 (configuration not stated)	Pf growth 48h inconclusive
COc1ccccc1CC(=O)Nc1ccc(NC(=O)c2cccs2)cc1	Pf growth 96h inconclusive
Cc1ccccc1OCC(=O)OCC(=O)NCC1CCCCC1	none (no result: Pf growth 96h, Pf growth 48h)
COc1cc(OC)c(N(C)S(=O)(=O)c2cccc(C(=O)Nc3nc(C)cs3)c2)cc1Cl	Pf growth 96h inconclusive, Pf growth 48h 13µM
COc1ccc(/C=C/c2ccc3cccc(O)c3n2)c(OC)c1OC	none
CC1C(=O)N2CCCc3cc(NC(=O)C(=O)NCCc4c[nH]c5ccccc45)cc1c32 (configuration not stated)	Pf growth 96h 4.15µM, Pf growth 48h 1.47µM
CCC(C)C(NC(=O)c1ccccc1NC(=O)c1ccco1)C(=O)NNC(=O)c1ccc(OC)cc1 (configuration not stated)	Pf growth 96h 8.3µM, Pf growth 48h 9.3µM
Cc1ccc(O)c(-c2cc(C(=O)Nc3ccc(S(=O)(=O)N4CC(C)OC(C)C4)cc3)[nH]n2)c1 (configuration not stated)	Pf growth 48h 0.52µM
C[N+]1(CC#CC(O)(c2ccccc2)c2ccccc2)CCCC1	Pf growth 96h 5.2µM, Pf growth 48h inconclusive
Cc1cccc(NC(=S)NCCC(C)C)c1	Pf growth 96h 11.7µM, Pf growth 48h inconclusive
COc1cccc(NC(=O)COc2ccc3c(c2)CCC3)c1	none
O=C(Nc1ccc2c(c1)OCO2)c1cnc2n(c1=O)CCS2	none
COc1ccccc1-c1cc(N)n(S(=O)(=O)c2ccc(F)c(C)c2)n1	Pf growth 96h inconclusive
COc1ccc(Cl)cc1NC(=O)CNc1ccc(F)cc1C	Pf growth 96h inconclusive, Pf growth 48h inconclusive
COc1ccc(OC)c(C(c2nnnn2CCc2ccccc2)N2CCN(c3ccccc3)CC2)c1 (configuration not stated)	AMA1 RON2 block inconclusive, Pf growth 48h 9.3µM (no result: Pf growth 96h)
Cc1ccc2c(CSc3nc4nc(C)cc(C)n4n3)cc(=O)oc2c1	Pf growth 96h inconclusive, Pf growth 48h inconclusive
CCOC(=O)C(=CNc1nc(-c2ccccc2)c(C(=O)Nc2ccc(-c3ccccc3)cc2)s1)C(=O)OCC	Pf growth 96h 15µM, SARS PLP yeast inconclusive, Pf growth 48h inconclusive
CC(C)N(c1ccccc1)c1ccc(NC(=O)[C@@H]2O[C@H](CO)[C@H](O)[C@H](O)[C@H]2O)cc1	none (no result: Pf growth 96h, SARS PLP yeast, Pf growth 48h)
CCN(CC)c1ccc(NC(=O)CN2CCN(CC(=O)Nc3ccc(F)cc3)CC2)cc1	Pf growth 96h 2.62µM, Pf growth 48h inconclusive
C#CC[N+](C)(C)CCCCCCCCC	Pf growth 96h inconclusive, Pf growth 48h 3.7µM
CCOC(=O)N1CCC(NC(=O)c2ccc3c(c2)N(Cc2ccc(C)cc2)CCS3)CC1	Pf growth 96h inconclusive, Pf growth 48h inconclusive
O=C1CSC(=S)N1N=Cc1ccccc1O	none (no result: Pf growth 96h, SARS PLP yeast, Pf growth 48h)
NC(=O)c1ccc[n+](CC(=O)c2ccc(Br)cc2)c1	none
S=C(Nc1cccc(Cl)c1)NC1CC2CCCC(C1)N2C1CCCC1 (configuration not stated)	Pf growth 96h inconclusive, Pf growth 48h 3.3µM
COc1ccc(C2CC(c3cccs3)=NN2C(=O)CSc2nc3ccccc3s2)cc1 (configuration not stated)	Pf growth 96h inconclusive, Pf growth 48h inconclusive
O=C(NCCCN1CCCC1=O)c1ccc2c(c1)NC(=O)C(N1CCOCC1)S2 (configuration not stated)	Pf growth 96h 0.928µM
Cc1noc(C)c1C(=O)OCC(=O)c1c[nH]c2ccccc12	Pf growth 96h inconclusive, Pf growth 48h 9.28µM
COc1ccc(NC(=O)Cc2ccccc2)cn1	Pf growth 96h 5.2µM
CC1CCN(S(=O)(=O)c2ccc3ccccc3c2)CC1	none (no result: Pf growth 96h)
COc1cccc(N2C(=O)C(O)=C(C(C)=O)C2c2ccc(OC)c(OC)c2)c1 (configuration not stated)	Pf growth 96h inconclusive, Pf growth 48h 13µM
COc1ccc(-c2c[n+](CC(=O)c3ccccc3)c3n2CCCCC3)cc1	Pf growth 96h inconclusive, Pf growth 48h inconclusive
CCn1c2ccccc2c2cc(NC(=O)c3ccco3)ccc21	Pf growth 48h 13µM (no result: Pf growth 96h)
COc1cc(CN2CCCC(N3CCc4ccccc4C3)C2)c(Cl)cc1O (configuration not stated)	Pf growth 96h 2.94µM, Pf growth 48h inconclusive
O=C(Nc1ccccc1)Nc1cccc2nsnc12	none
CC(C)CNC(=O)C(=O)Nc1cc2c3c(c1)C(C)C(=O)N3CCC2 (configuration not stated)	Pf growth 96h 14.7µM
C(=N\n1cnc2ccccc21)/c1cccnc1	none (no result: Pf growth 48h)
CCOC(=O)c1c(NC(=O)C(F)(OC)C(F)(F)F)sc2c1CCN(C)C2 (configuration not stated)	Pf growth 96h 10.4µM, Pf growth 48h inconclusive
CCOc1ccccc1N(C)S(=O)(=O)c1ccc2c(c1)N(C(C)=O)CCO2	Pf growth 96h 1.9µM
CCc1cc2c(NCCC(=O)O)ncnc2s1	Pf growth 96h 11.7µM
OC(COc1ccccc1)CN1CCN(C(c2ccccc2)c2ccccc2)CC1 (configuration not stated)	Pf growth 48h inconclusive
COc1cc(O)c(C(CC(=O)N2CCOCC2)c2ccc3c(c2)OCO3)c(OC)c1 (configuration not stated)	Pf growth 48h inconclusive
COc1ccc(Br)cc1S(=O)(=O)NCc1ccccc1	none
CCOc1cc(N2CCOCC2)c(OCC)cc1NC(C)C(=O)N1CCC(C)CC1 (configuration not stated)	Pf growth 96h inconclusive, Pf growth 48h 10µM
NC(=O)COc1ccc(-c2noc(COc3ccccc3[N+](=O)[O-])n2)cc1	none
COc1ccc(N(C)S(=O)(=O)c2cccc(C(=O)NCc3ccc(C)cc3)c2)cc1	Pf growth 96h 5.9µM
C=CCn1c(=O)[nH]c(=O)c2c(N)c(C(=O)c3ccc(OC)cc3)sc21	none (no result: Pf growth 96h, SARS PLP yeast, Pf growth 48h)
CCC(C)n1c(SCC(=O)NC2CCCC2)nc2ccccc2c1=O (configuration not stated)	Pf growth 96h inconclusive, Pf growth 48h 12µM (no result: SARS PLP yeast)
N#Cc1ccc(OCC(O)CN2CCN(C(c3ccccc3)c3ccccc3)CC2)cc1 (configuration not stated)	Pf growth 96h 11.7µM, Pf growth 48h inconclusive
CC(Oc1ccc(F)cc1)C(=O)Nc1cc(S(=O)(=O)N2CCOCC2)ccc1N1CCCC1 (configuration not stated)	Pf growth 96h inconclusive
CCOc1cc(CNc2ccc3c(c2)OCCO3)cc(Br)c1OCC	Pf growth 96h 2.1µM, AMA1 RON2 block inconclusive, Pf growth 48h 1.9µM
Cc1cc(C)nc(NC(=S)Nc2ccc(F)cc2F)c1	none
COc1ccc2c(CSc3nc4nc(C)cc(C)n4n3)cc(=O)oc2c1	Pf growth 48h 13µM
